These results are taken from article PMC7862700, “An all-to-all approach to the identification of sequence-specific readers for epigenetic DNA modifications on cytosine”.

Holding throughout (assay): DAPPL (digital affinity profiling via proximity ligation, sequencing); 10 mM Tris-HCl pH 7.5, 50 mM NaCl, 1 mM DTT, 4% glycerol, room temperature, 30 min; GST-TFs on glutathione beads, 16-mer random dsDNA library, 0.1% formaldehyde crosslink after washing; high values mean tight binding
The target in one experiment is T1, FEV (Homo sapiens, UniProt Q99581 1-238).
T1 sequence: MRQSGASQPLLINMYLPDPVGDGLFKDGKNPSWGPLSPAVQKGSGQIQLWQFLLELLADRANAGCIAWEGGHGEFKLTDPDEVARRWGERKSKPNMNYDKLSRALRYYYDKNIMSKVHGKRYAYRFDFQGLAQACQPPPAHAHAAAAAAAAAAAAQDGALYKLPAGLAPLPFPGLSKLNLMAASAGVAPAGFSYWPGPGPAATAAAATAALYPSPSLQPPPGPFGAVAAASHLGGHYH
The conditions noted are these: protein: recombinant; tags: N-terminal GST; dsDNA, one strand shown. In short, it runs like this: (§1)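 Human transcription factors were made in yeast as GST fusions, captured on glutathione beads and barcoded with DNA. With a tag-only sample included, the pool was incubated with 200 nmole of a random double-stranded 16-mer DNA library in Tris/NaCl/DTT/glycerol buffer at room temperature for 30 min, then crosslinked with 0.1% formaldehyde after washing, ligated by proximity, amplified and sequenced. For binding signal, each hexamer's read frequency for a factor is divided by its frequency for the tag-only sample.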

A further experiment deals with ETV5 (Homo sapiens, UniProt P41161 1-510). The conditions noted are these: protein: recombinant; tags: N-terminal GST; dsDNA, one strand shown. A digest of the protocol: as §1
The target of another experiment is HSF1 (Homo sapiens, UniProt Q00613 1-529). The following applies: protein: recombinant; tags: N-terminal GST; chain copies: 3; dsDNA, one strand shown. In short, it runs like this:
as §1

The target of another experiment is T2, SPIC (Homo sapiens, UniProt Q8N5J4 1-248).
T2 sequence: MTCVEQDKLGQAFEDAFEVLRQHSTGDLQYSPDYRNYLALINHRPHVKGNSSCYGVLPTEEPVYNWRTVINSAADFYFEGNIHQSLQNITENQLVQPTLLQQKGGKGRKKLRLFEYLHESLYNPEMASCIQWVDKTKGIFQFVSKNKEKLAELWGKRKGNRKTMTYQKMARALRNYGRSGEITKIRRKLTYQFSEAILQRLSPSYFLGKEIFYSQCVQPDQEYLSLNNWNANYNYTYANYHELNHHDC
The following applies: protein: recombinant; tags: N-terminal GST; dsDNA, one strand shown. A digest of the protocol:
as §1

Another experiment has as its target ELF4 (Homo sapiens, UniProt Q99607 1-663). The conditions noted are these: protein: recombinant; tags: N-terminal GST; dsDNA, one strand shown. A digest of the protocol:
as §1

A further experiment has as its target T3, ELK4 (Homo sapiens, UniProt P28324-2 1-405).
T3 sequence: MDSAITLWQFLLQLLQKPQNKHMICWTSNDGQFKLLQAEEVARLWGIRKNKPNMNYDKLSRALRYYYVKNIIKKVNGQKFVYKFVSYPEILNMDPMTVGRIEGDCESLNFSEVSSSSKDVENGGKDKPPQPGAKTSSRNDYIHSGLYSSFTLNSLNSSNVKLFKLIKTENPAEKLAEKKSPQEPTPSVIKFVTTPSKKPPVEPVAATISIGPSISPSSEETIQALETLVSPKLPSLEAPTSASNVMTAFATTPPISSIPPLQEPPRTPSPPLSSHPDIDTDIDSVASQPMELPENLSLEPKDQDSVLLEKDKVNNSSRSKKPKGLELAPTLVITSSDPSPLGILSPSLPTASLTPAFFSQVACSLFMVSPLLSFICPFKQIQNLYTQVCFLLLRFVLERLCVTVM
The following applies: protein: recombinant; tags: N-terminal GST; dsDNA, one strand shown. A digest of the protocol: as §1

Another experiment addresses T4, ETV2 (Homo sapiens, UniProt O00321 1-342).
T4 sequence: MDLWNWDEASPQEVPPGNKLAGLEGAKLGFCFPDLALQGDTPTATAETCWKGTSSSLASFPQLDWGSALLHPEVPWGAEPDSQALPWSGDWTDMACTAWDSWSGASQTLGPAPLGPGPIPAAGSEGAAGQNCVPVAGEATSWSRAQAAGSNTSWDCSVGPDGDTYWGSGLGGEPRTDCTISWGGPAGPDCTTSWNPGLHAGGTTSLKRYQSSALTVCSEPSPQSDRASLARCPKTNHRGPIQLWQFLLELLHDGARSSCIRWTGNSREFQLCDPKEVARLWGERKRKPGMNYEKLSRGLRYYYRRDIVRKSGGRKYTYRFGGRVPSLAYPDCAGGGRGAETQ
The following applies: protein: recombinant; tags: N-terminal GST; dsDNA, one strand shown. In short, it runs like this: as §1

Another experiment deals with T5, ELF3 (Homo sapiens, UniProt P78545 1-371).
T5 sequence: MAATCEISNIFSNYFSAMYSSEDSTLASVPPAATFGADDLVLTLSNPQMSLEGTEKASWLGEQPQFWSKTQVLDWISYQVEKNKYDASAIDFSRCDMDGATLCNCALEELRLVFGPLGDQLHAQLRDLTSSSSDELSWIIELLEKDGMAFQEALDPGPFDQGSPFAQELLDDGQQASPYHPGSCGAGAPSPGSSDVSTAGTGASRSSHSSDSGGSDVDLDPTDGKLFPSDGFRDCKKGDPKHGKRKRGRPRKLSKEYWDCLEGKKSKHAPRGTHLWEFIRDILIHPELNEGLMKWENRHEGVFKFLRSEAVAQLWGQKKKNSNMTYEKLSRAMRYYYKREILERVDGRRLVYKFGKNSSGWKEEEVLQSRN
The following applies: protein: recombinant; tags: N-terminal GST; dsDNA, one strand shown. In short, it runs like this: as §1

A further experiment concerns the target CRX (Homo sapiens, UniProt O43186 1-299). The conditions noted are these: protein: recombinant; tags: N-terminal GST; dsDNA, one strand shown. In short, it runs like this: as §1
The target of the next experiment is ETV1 (Homo sapiens, UniProt P50549 1-477). The following applies: protein: recombinant; tags: N-terminal GST; dsDNA, one strand shown. A digest of the protocol:
as §1

A further experiment deals with T6, ERF (Homo sapiens, UniProt P50548 1-548).
T6 sequence: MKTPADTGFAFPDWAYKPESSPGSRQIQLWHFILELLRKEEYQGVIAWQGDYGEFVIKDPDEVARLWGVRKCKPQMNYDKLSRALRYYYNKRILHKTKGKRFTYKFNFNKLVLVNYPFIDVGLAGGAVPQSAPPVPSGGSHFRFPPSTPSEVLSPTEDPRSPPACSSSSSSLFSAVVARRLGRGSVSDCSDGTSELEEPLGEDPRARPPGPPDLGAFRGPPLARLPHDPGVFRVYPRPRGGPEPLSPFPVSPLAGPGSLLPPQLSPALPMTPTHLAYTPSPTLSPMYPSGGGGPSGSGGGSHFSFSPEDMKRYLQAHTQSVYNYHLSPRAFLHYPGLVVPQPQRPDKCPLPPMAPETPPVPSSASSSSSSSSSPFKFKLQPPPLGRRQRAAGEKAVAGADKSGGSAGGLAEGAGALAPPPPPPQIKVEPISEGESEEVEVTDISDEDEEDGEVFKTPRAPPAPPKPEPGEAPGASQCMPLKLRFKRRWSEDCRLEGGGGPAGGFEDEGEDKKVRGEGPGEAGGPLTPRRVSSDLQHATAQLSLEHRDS
The conditions noted are these: protein: recombinant; tags: N-terminal GST; dsDNA, one strand shown. In short, it runs like this: as §1

In another experiment the target is T7, ETV3L (Homo sapiens, UniProt Q6ZN32 1-361).
T7 sequence: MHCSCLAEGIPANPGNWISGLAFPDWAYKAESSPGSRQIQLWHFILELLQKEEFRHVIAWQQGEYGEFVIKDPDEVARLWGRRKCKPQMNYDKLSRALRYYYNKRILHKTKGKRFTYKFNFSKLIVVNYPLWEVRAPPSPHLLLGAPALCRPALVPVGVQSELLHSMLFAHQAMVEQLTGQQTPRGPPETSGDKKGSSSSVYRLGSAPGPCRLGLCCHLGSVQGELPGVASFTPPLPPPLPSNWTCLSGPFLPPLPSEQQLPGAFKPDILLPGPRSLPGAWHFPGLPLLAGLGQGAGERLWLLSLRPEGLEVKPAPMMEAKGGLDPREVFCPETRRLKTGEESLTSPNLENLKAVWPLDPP
The following applies: protein: recombinant; tags: N-terminal GST; dsDNA, one strand shown. In short, it runs like this:
as §1

Another experiment deals with T8, ETS2 (Homo sapiens, UniProt P15036 1-469).
T8 sequence: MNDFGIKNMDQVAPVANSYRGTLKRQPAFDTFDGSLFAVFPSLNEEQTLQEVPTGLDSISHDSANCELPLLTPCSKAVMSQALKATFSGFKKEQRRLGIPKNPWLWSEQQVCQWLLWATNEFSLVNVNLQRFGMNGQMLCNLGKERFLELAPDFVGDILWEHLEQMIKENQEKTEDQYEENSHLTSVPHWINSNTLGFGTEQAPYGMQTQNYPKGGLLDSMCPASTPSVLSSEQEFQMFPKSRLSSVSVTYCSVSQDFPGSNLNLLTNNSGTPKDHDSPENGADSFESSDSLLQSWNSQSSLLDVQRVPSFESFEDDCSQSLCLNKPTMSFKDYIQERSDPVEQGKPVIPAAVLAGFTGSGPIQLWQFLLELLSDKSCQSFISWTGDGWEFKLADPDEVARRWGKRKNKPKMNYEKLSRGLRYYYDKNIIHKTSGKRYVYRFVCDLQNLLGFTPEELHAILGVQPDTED
The following applies: protein: recombinant; tags: N-terminal GST; dsDNA, one strand shown. A digest of the protocol:
as §1

Another experiment concerns the target T9, SPDEF (Homo sapiens, UniProt O95238 1-335).
T9 sequence: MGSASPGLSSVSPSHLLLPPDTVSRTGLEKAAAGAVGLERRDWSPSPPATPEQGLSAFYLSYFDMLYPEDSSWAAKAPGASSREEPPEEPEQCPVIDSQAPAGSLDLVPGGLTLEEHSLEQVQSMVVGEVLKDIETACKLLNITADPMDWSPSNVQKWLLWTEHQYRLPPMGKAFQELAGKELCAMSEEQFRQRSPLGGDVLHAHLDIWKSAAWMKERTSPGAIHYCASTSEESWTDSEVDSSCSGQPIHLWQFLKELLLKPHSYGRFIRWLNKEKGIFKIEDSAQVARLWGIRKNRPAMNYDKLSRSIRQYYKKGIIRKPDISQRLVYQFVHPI
The conditions noted are these: protein: recombinant; tags: N-terminal GST; dsDNA, one strand shown. In short, it runs like this:
as §1

For the next experiment, the target named is T10, ETV7 (Homo sapiens, UniProt Q9Y603 1-341).
T10 sequence: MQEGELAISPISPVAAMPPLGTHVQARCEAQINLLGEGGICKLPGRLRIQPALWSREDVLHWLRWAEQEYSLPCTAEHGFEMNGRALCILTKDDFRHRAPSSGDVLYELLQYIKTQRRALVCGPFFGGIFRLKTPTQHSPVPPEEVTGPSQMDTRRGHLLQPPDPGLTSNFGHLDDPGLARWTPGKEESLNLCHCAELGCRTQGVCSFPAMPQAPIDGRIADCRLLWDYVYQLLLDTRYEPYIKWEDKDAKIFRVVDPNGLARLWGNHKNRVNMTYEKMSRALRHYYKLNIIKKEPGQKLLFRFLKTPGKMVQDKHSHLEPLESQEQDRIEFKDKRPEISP
The following applies: protein: recombinant; tags: N-terminal GST; dsDNA, one strand shown. In short, it runs like this:
as §1

For the next experiment, the target named is T11, ELF5 (Homo sapiens, UniProt Q9UKW6-2 1-255).
T11 sequence: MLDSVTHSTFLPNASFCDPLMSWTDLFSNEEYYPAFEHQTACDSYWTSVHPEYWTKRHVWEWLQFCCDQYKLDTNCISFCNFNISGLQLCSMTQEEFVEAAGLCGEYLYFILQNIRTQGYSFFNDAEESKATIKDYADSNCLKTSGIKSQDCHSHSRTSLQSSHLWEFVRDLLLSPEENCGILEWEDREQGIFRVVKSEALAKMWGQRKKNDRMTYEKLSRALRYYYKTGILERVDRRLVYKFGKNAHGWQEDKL
The following applies: protein: recombinant; tags: N-terminal GST; dsDNA, one strand shown. In short, it runs like this: as §1

A further experiment deals with T12, ETV3 (Homo sapiens, UniProt P41162-2 1-143).
T12 sequence: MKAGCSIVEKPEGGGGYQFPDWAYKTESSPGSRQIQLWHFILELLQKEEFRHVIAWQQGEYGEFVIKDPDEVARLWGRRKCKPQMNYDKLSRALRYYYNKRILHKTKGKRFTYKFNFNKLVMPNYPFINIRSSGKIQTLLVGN
The following applies: protein: recombinant; tags: N-terminal GST; dsDNA, one strand shown. In short, it runs like this:
as §1

A further experiment concerns the target ETV6 (Homo sapiens, UniProt P41212 1-452). The conditions noted are these: protein: recombinant; tags: N-terminal GST; dsDNA, one strand shown. A digest of the protocol:
as §1

Sequence of ELF4 (Q99607 whole entry): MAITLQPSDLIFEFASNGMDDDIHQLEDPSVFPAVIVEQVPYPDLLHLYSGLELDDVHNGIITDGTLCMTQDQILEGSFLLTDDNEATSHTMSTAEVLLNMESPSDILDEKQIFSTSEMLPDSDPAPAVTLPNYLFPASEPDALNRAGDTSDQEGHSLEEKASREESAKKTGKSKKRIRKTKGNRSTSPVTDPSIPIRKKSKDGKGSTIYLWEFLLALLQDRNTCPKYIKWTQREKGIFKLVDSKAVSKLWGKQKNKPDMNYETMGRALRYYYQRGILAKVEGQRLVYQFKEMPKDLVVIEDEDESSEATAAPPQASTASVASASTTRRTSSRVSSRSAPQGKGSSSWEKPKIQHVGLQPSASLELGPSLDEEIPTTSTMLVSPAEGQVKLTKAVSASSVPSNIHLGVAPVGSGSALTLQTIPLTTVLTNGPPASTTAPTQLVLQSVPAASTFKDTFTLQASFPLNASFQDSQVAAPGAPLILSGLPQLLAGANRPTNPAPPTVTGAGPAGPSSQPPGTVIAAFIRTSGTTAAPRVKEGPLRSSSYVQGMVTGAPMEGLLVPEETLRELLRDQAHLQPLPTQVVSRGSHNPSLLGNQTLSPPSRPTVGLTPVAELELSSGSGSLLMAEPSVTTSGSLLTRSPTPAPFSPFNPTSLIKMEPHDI
Sequence of ETV1 (P50549 whole entry): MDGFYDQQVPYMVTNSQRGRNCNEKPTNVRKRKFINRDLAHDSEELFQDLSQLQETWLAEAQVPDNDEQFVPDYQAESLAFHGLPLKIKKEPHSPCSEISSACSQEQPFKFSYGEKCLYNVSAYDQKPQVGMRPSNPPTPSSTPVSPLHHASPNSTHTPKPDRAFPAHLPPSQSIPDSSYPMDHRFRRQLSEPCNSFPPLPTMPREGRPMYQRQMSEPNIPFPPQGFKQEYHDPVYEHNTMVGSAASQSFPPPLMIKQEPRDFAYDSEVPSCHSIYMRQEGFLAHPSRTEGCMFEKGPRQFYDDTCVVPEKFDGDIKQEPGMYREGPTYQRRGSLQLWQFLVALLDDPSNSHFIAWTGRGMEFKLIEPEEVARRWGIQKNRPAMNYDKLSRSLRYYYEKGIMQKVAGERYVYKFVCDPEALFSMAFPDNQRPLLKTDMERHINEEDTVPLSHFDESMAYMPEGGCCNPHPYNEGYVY
Sequence of ETV6 (P41212 whole entry): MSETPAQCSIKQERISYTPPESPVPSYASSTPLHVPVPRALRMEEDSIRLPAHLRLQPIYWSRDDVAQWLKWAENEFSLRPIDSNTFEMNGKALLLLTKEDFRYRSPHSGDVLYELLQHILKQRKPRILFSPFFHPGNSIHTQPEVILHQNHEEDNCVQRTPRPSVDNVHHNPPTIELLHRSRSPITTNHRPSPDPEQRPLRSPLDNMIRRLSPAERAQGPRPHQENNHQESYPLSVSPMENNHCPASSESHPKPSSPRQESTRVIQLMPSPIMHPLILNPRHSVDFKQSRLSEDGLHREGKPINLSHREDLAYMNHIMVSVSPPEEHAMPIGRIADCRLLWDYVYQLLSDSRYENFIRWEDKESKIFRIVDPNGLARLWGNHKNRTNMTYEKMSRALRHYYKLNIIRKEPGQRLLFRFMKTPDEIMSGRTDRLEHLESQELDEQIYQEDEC
Sequence of ETV5 (P41161 whole entry): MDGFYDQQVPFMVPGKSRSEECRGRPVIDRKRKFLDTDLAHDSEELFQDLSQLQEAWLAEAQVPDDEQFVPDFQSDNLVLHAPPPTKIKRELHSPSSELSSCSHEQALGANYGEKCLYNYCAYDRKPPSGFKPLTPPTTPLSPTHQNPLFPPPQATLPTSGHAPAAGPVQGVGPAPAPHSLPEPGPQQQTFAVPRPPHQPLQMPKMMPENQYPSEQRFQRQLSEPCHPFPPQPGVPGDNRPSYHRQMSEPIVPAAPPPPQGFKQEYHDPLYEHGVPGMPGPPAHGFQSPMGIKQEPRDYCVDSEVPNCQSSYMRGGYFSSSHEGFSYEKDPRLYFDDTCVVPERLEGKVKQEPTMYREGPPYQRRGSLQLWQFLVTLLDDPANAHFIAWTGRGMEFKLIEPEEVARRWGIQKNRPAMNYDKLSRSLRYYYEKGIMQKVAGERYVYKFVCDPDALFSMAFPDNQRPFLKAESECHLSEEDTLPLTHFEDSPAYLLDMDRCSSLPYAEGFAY
Sequence of HSF1 (Q00613 whole entry): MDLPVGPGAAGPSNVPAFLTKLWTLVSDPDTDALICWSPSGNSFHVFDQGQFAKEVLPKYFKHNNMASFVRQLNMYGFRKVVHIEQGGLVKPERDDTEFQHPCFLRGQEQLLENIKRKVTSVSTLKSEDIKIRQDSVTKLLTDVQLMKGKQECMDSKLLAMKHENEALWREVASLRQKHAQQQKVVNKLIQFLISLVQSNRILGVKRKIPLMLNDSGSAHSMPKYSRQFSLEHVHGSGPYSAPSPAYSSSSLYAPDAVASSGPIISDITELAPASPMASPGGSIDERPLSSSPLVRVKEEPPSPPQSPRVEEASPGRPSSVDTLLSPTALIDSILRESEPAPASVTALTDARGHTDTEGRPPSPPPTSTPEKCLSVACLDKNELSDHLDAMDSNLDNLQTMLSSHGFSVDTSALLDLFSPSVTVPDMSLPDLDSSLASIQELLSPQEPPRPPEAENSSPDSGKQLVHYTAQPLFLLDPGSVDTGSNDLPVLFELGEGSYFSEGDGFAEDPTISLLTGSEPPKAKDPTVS
Sequence of CRX (O43186 whole entry): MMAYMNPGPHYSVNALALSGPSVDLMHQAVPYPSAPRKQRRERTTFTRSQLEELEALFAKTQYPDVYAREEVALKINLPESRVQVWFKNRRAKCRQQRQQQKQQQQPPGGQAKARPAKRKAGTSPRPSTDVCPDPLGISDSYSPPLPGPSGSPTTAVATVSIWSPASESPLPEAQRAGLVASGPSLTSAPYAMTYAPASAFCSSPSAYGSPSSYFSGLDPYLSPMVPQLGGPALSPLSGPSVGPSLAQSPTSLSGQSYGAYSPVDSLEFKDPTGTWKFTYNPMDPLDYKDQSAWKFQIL

For ATCCTC, the binding signal is 1.48 fold enrichment (6-mer frequency, TF over GST control) with FEV; 1.46 fold enrichment (6-mer frequency, TF over GST control) with ETV5; 1.67 fold enrichment (6-mer frequency, TF over GST control) in the experiment with HSF1; 1.31 fold enrichment (6-mer frequency, TF over GST control) with SPIC; 1.47 fold enrichment (6-mer frequency, TF over GST control) with ELF4; 1.39 fold enrichment (6-mer frequency, TF over GST control) in the experiment with ELK4. For the same sequence, the binding signal was 1.68 fold enrichment (6-mer frequency, TF over GST control) in the experiment with ETV2; 1.42 fold enrichment (6-mer frequency, TF over GST control) with ELF3; 2.46 fold enrichment (6-mer frequency, TF over GST control) in the experiment with CRX; 1.55 fold enrichment (6-mer frequency, TF over GST control) with ETV1; 1.34 fold enrichment (6-mer frequency, TF over GST control) with ERF; 1.53 fold enrichment (6-mer frequency, TF over GST control) with ETV3L. In addition, the binding signal with ETS2 was 1.41 fold enrichment (6-mer frequency, TF over GST control); in the experiment with SPDEF it was 1.56 fold enrichment (6-mer frequency, TF over GST control); with ETV7 it was 1.46 fold enrichment (6-mer frequency, TF over GST control); with ELF5 it was 1.95 fold enrichment (6-mer frequency, TF over GST control); in the experiment with ETV3 it was 1.51 fold enrichment (6-mer frequency, TF over GST control); in the experiment with ETV6 it was 1.37 fold enrichment (6-mer frequency, TF over GST control).
